# Source: PubChem (National Center for Advancing Translational Sciences (NCATS))
# Pf growth 48h = inhibits P. falciparum growth in the first generation, 48 h. P. falciparum luciferase growth in erythrocytes, 48 h. Potency, µM (doses to about 28.7 µM), without a hit: top-dose activity change, negative = inhibition, most hits filed as inhibitors. hit rate 5.9% among 310,000; note: potency is the fitted concentration of half-maximal effect; % is set by controls: 0 for no effect and ±100 for the full control effect
#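 Luciferase-expressing P. falciparum in infected erythrocytes (2% hematocrit, 0.1% parasitemia final) in RPMI 1640/0.5% Albumax were exposed to compound for 48 hours at 37 C, 5% CO2; growth read as luminescence.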
# CHX counter = counter-screen hit for Shiga toxin inhibitors, cycloheximide; cell reporter, cycloheximide protein synthesis inhibition counterscreen; hit rate 12% among 300,000; max response, %; AID 2314; in the data active = max response mostly above about 13%, no sharp cut-off; inactive = mostly below about 14%; note: read at 38.3 µM for the half of the compounds with a filed dose; 0% is about no effect
# Pf growth 96h = P. falciparum growth inhibition at 96 hour, primary screen for plastid delayed-death inhibitors; P. falciparum luciferase reporter growth, 96 h; Potency, µM (top dose mostly 28.7 µM), for the others: at the highest dose activity change, negative = inhibition, usual class: inhibitors; hit rate 6.9% among 320,000; AID 504834; note: potency is the fitted concentration of half-maximal effect; % is set by controls: 0 for no effect and ±100 for the full control effect
#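 Infected RBCs, 2% Hct / 0.05% parasitemia final; luciferase-reporter P. falciparum; cpd 96 h, 37 C, 5% CO2; luciferase detection reagent; luminescence.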
# SARS PLpro yeast = SARS-CoV PLP inhibition in yeast. S. cerevisiae expressing SARS-CoV PLpro, growth rescue. Potency, µM (top dose mostly 32.9 µM), for the others: at the top dose activity, positive = growth rescue, most hits filed as activators. hit rate 0.19% among 330,000. AID 485353; calls by dose curve; note: potency is the fitted concentration of half-maximal effect; 0% is about no effect; nearly all actives have a fitted effect of over 55% in size
# AMA1 RON2 block = inhibitors of Plasmodium falciparum AMA1-RON2 interaction | AID 720542 | hit rate 0.2% among 360,000 | Potency, µM (highest dose often 58.2 µM), inactives show at the top dose activity change, negative = inhibition, hits mostly inhibitors | AlphaScreen AMA1-biotinylated RON2 peptide binding;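 note: potency is the fitted concentration of half-maximal effect; 0% = vehicle wells and -100% = peptide control; nearly all actives have a fitted effect of over 45% in size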
#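 AMA1 (3D7) with his tag at 25 nM final met compounds first, then biotinylated RON2 peptide at 25 nM; detection used donor plus acceptor beads, 10 µg/mL apiece, read by AlphaScreen after 30 min at room temperature.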
# Shiga inhibitor = inhibitors of Shiga toxin in Vero cells | Vero cells, Shiga toxin protein synthesis inhibition reporter | inhibition, % at 38.7 µM | hit rate 9.2% among 290,000 | AID 2315; in the data active = inhibition mostly above about 28%, no sharp cut-off; inactive = mostly below about 43%; note: 0% is about no effect
# The depositor's hits bear a star; i = inactive; ? = inconclusive; · = no result shown; + = active, no number; [ ] = another dose, or the depositor's remark. An excerpt weighted towards active compounds, which were near 19% of everything screened. Unless noted, calls come from the whole dose curve; as a rule, active = well fitted curve in the direction sought with a large enough effect; inconclusive = small, poorly fitted or top-dose-only effect, or another doubt; inactive = no such curve, though single readings can be large; an effect the other way counts as inactive or inconclusive.
SMILES,Pf growth 48h,CHX counter,Pf growth 96h,SARS PLpro yeast,AMA1 RON2 block,Shiga inhibitor
CC(C)c1ccc(/C=N/NC(=O)C2CCCC2)cc1,108%,80*,?,-9%,-20%,88*
CS(=O)(=O)N1CCC(Oc2ccccc2C(=O)NC(C2CC2)C2CC2)CC1,-5%,16,26%,1%,-6%,45*
Cn1cnc(C(=O)NC2CCN(C(=O)OC(C)(C)C)CC2)c1C(=O)NC1CCN(C(=O)OC(C)(C)C)CC1,·,·,·,-3%,0%,·
O=C(Nc1ccnn1C1CCN(CCCc2ccccc2)CC1)c1cccc(F)c1,?,-1,22%,1%,-1%,-7
CCN(CC)CCOC(=O)c1ccc(NC(=O)CNC(=O)C2CCCCC2)cc1,18%,1,6%,-5%,12%,-10
O=C(CCc1nc(-c2ccccc2F)no1)NC1CCCCC1,0%,8.6*,·,-2%,-3%,9
COc1ccc(/C=C2\CCC(C3CCCC3)C2=O)c(OC)c1 (stereo not drawn),23%,10,11%,0%,-13%,21
O=C(Nc1nccs1)c1ccc(NC(=O)c2ccco2)cc1,148%,47*,?,-5%,4%,86*
Cc1ccccc1-c1ccc2c(c1)O[C@@H](CN(C)C(=O)Nc1ccc(C(F)(F)F)cc1)[C@H](C)CN([C@@H](C)CO)S2(=O)=O,·,·,·,·,-4%,·
C#CCNC(=O)C[C@@H]1C[C@@]2(C(=O)OC)CCCCC=C2N(Cc2ccccc2)C1=O,·,·,·,·,0%,·
O=C(C1CCN(S(=O)(=O)c2c(Cl)cccc2Cl)CC1)N1CCCCCCC1,?,·,?,0%,-2%,·
COc1ccc(-c2csc(-c3ccc(C(=O)O)cc3)n2)cc1,245%,27*,i,1%,-3%,61*
O=C(CCn1c(=O)oc2cc(Cl)ccc21)Nc1ccc(N2CCOCC2)cc1,-15%,-5,13%,-1%,6%,-9
CCC(C)c1ccc(OCCCCN2CCOCC2)cc1 (stereo not drawn),·,10,18%,-4%,-13%,2
Cc1nc(SCc2ccc([N+](=O)[O-])cc2)n[nH]1,15%,5.9*,?,-4%,-2%,·
CCN1/C(=C2\C(=O)N(C)C(=S)N2C)C=Cc2cc(C)ccc21,3.7µM*,-2,23%,-26%,-7%,-9
COc1ccc(NC(=O)CSc2nnc(-c3ccco3)n2C)cc1,-19%,-2,6.6µM*,6%,-1%,19
CCc1ccc(C(=O)NNc2ccccc2F)cc1,86%,36*,69%,-2%,0%,71*
CCN(CC)Cc1cc(O)c(CN(CC)CC)cc1O,4%,-1,32%,-2%,7.9µM*,-6
CCC(C(=O)Nc1cc(C(=O)Nc2cc(C)ccn2)ccc1Cl)c1ccccc1 (stereo not drawn),8.3µM*,19*,8.3µM*,-5%,1%,52
Cc1ccc(CNC(=O)Cn2ncn3cccc3c2=O)cc1,104%,21*,44%,1%,0%,23*
CC1CN(C(=O)c2ccc(COc3ccc4ccccc4c3)o2)CC(C)O1 (stereo not drawn),43%,27*,188%,0%,-5%,57*
Cc1ccc(NC(=O)COC(=O)Cn2ccc(=O)[nH]c2=O)cc1C,·,·,·,-2%,13%[11.6 µM],·
O=C(N/N=C/c1ccoc1)c1cccc(OC(F)(F)C(F)F)c1,·,·,·,·,86%,·
CCc1ccccc1NC(=O)CN(C)C(=O)CSc1nnc(Nc2cccc(C)c2C)s1,?,4,?,11%,-12%,-1
SMILES,Pf growth 48h,CHX counter,Pf growth 96h,SARS PLpro yeast,AMA1 RON2 block,Shiga inhibitor
O=C(CCc1c[nH]c2ccccc12)NCC1CCCO1 (stereo not drawn),13%,-2,32%,8%,-6%,27
COc1ccc(NC(=O)CSc2nnc(COc3ccccc3)n2Cc2ccco2)cc1OC,?,-8,31%,-2%,-5%,17
Clc1ccc(-c2cc(-c3ccccc3)on2)cc1,229%,·,170%,1%,28%,·
Clc1nccc2c1ccc1ccccc12,·,11,·,·,·,16
CCCc1c(O)nc(SCCN(CC)CC)[nH]c1=O,-8%,-3,·,-2%,-11%,-21
CN1C(=O)C(C)(C)c2cc(S(=O)(=O)N3CCCC(C(=O)NCc4ccccc4Cl)C3)ccc21 (stereo not drawn),?,-4,?,4%,-2%,-6
CCN1CCN(C(=S)Nc2ccsc2C(=O)OC)CC1,10%,-1,?,-1%,18%,-6
Cc1cc(C)c(C(=O)COC(=O)c2cc([N+](=O)[O-])ccc2N2CCOCC2)cc1C,10µM*,·,?,-7%,0%,·
O=C(NCc1ccco1)c1ccc(CNc2c(N3CCCCC3)c(=O)c2=O)cc1,6%,-3,10µM*,2%,-4%,-17
CCCS(=O)(=O)NC(=O)C1(C)CCCN(C(=O)Cc2ccc3ccccc3c2)C1 (stereo not drawn),·,·,·,·,5%,·
Cc1ccc(NS(=O)(=O)c2ccc(C(=O)N3CCCN(C)CC3)cc2)cc1,-9%,-4,-13%,8%,6%,-5
NS(=O)(=O)c1ccc(CNC(=O)/C=C/c2ccco2)cc1,3%,2,12%,1%,-10%,17
COc1cc(/C=N/NC(=O)c2ccoc2C)ccc1O,75%,37*,65%,?,5%,59
Oc1c(CN2CCCCC2)cc(COCc2ccccc2)c2cccnc12,1.9µM*,17*,2.1µM*,5%,-61%,34
CCN(CC)c1ccc(S(=O)(=O)N2CCOCC2)cc1NC(=O)CN1C(=O)NC2(CCCC2)C1=O,?,-5,?,3%,3%,-5
COc1ccc(N2CCN(C(=O)C3(C)CC3(Cl)Cl)CC2)cc1 (stereo not drawn),-4%,-3,?,-12%,19%,2
COC(=O)N/N=C/c1cc(C)n(-c2ccccc2)c1C,15%,24*,-5%,5%,18%,+
COc1ccc(NC(=O)Nc2cccc(C)n2)cc1,140%,49*,5%,-7%,-2%,117*
